From ChEMBL document CHEMBL3433997, “St. Jude Leishmania screening dataset” (2016)

How the values were obtained:
Assay type in all cases: functional
[1] = molecular target: Solute carrier family 2, facilitated glucose transporter member 1 (Homo sapiens) (UniProt P11166); experiment: ST_JUDE_LEISH: Cytotoxicity at 2uM final concentration against transgenic Leishmania Mexicana promastigotes LmGLUT1 that are glucose transport deficient and complemented with the human glucose transporter GLUT1. Activity is measured by DNA content using SYBR green in vitro
[2] = molecular target: Hexose transporter 1 (Plasmodium falciparum) (UniProt O97467); experiment: ST_JUDE_LEISH: Cytotoxicity at 2uM final concentration against transgenic Leishmania Mexicana promastigotes LmPfHT that are glucose transport deficient and complemented with the Plasmodium falciparum hexose transporter. Activity is measured by DNA content using SYBR green in vitro
[3] = molecular target: Glucose transporter (Leishmania mexicana) (UniProt O61059); experiment: ST_JUDE_LEISH: Cytotoxicity at 2uM final concentration against transgenic Leishmania Mexicana promastigotes LmGT2 that are glucose transport deficient and complemented with the L. Mexicana glucose transporter 2. Activity is measured by DNA content using SYBR green in vitro

Sequence of Solute carrier family 2, facilitated glucose transporter member 1 (Homo sapiens) (P11166 whole entry): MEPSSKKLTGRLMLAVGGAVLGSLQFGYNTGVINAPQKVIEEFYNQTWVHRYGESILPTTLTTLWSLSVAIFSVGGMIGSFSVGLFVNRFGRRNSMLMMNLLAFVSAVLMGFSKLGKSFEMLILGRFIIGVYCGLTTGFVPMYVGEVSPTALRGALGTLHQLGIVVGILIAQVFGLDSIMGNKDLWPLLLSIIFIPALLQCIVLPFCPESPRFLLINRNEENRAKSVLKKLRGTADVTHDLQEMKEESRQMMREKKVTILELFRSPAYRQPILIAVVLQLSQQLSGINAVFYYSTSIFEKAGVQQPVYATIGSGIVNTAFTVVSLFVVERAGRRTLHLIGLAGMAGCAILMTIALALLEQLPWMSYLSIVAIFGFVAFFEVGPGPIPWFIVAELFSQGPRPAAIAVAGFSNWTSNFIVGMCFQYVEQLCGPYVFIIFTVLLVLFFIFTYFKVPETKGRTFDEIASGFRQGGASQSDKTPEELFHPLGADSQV

Compound | inhibition [1] | inhibition [2] | inhibition [3]
CCN(CCCN1CCCCC1)c1cc(C)nc(Nc2cccc(C(F)(F)F)c2C)n1 | -0.36% | 1.74% | 0.96%
O=c1ccc2ccc(F)cc2n1CCN1CCC(NCc2ccc(-c3ccccn3)s2)CC1 | 4.21% | 3.12% | -0.91%
Cc1cccc2nc(-c3ccc(-c4ccc(CNCc5ccccc5)cc4)s3)[nH]c12 | 8.05% | 4.44% | 3.06%
COc1ccc(NC(=O)[C@H](Cc2ccccc2)Nc2cc(C)nc(NCCc3ccccc3)n2)cc1 | 5.74% | 6.29% | 5.16%
Cc1cccc2nc(-c3cccc(-c4ccc(NC(=O)C5CCCO5)cc4)c3)[nH]c12 (stereo not given) | 6.93% | 3.31% | 2.04%
O=C(NCCc1cccc(F)c1)c1cc(Br)cc(N2CCN(c3ccncc3)CC2)c1 | 6.76% | 5.57% | 3.44%
O=C(Nc1ccc(C(F)(F)F)cc1)c1cccc(S(=O)(=O)NC2CCN(CC3CCCCC3)CC2)c1 | 5.27% | 5.53% | 4.52%
Cc1ccc(C2(C)CN(CCCOc3cccc(-c4ccc(C(=O)NC(C)C)cc4)c3)CCO2)cc1 (stereo not given) | 0.12% | 4.27% | 0.85%
COc1cc(Cc2cnc(N)nc2N)ccc1OCc1csc(-c2ccc(Cl)cc2)n1 | 10% | 11.7% | 9.8%
CCCNCCc1ccc(NS(=O)(=O)c2cccc(-c3ccc(Cl)cc3)c2)cc1 | 1.93% | 0.61% | 1.01%
CN(CCCc1c[nH]c2ccccc12)CC1CCN(C(=O)/C=C/c2ccc(Cl)c(Cl)c2)CC1 | -3.42% | -1.25% | -1.38%
O=C(O)c1ccc(-c2cnc3ccc(NC4CCC(O)CC4)nn23)cc1 (stereo not given) | 0.42% | 0.39% | -0.34%
O=C(Cn1c(SCc2cccc(F)c2F)cc(=O)c2ccccc21)N(CCc1c[nH]cn1)Cc1ccc(-c2ccc(C(F)(F)F)cc2)cc1 | 4.17% | 5.15% | 2.52%
N#Cc1ccc(N/C(=N\c2ccccc2Cl)NC2CCN(Cc3ccccc3)CC2)c(O)c1 | 2.09% | 2.49% | 0.29%
FC(F)c1nc2ccccc2n1-c1nc(N2CCOCC2)nc(N2CCOCC2)n1 | 2.11% | 2.9% | 3.12%
Cc1c(C(=O)N(C)C)sc2c1c(=O)n(Cc1ccccc1)c(=O)n2CC(=O)Nc1ccccc1F | 2.21% | 3.39% | 1.57%
c1cc(CNCC2CCN(CC3CCCCC3)CC2)cc(-n2ccnc2)c1 | -1.01% | -0.61% | 0.1%
O=C(NCCN1CCCC1)c1ccc(-c2cccc(-c3nc4cc(F)ccc4[nH]3)c2)cc1 | -0.16% | 0% | -0.53%
OC(CNc1ccnc(Nc2cccc(Cl)c2)n1)c1ccc(C(F)(F)F)cc1 (stereo not given) | 9.21% | 7.14% | 5.22%
CS(=O)(=O)Nc1cccc(-c2cnc3[nH]cc(-c4cccc(CN)c4)c3c2)c1 | 4.77% | 3.29% | 3.74%
N#Cc1cccc(NC(=O)Nc2cccc(-c3cccc(-c4nc5ccccc5[nH]4)c3)c2)c1 | 5.25% | 5.22% | 3.75%
Oc1ccc2ccccc2c1CNC1CCCCCC1 | 0.85% | 1.51% | 1.96%
Cc1ccc(-c2nnc(Nc3ccc(OCC(N)=O)cc3)c3ccccc23)cc1S(=O)(=O)NCC1CCCO1 (stereo not given) | 1.11% | 3.81% | 2%
COc1ccccc1CNc1nc(Nc2ccccc2C)nc2ccccc12 | 38.4% | 54.5% | 14.4%
c1ccc(CNCCn2c(-c3ccc4c(c3)CCO4)nc3c(N4CCCC4)cccc32)cc1 | 11.7% | 8.74% | 6.86%

Compound | inhibition [1] | inhibition [2] | inhibition [3]
CC(Sc1nc2sccc2c(=O)n1C)C(=O)Nc1ccc2c(c1)OCO2 (stereo not given) | 4.94% | 5.47% | 3%
Cc1cccc(C(=O)NC(NC(=S)Nc2ccc([N+](=O)[O-])cc2)C(Cl)(Cl)Cl)c1 (stereo not given) | 3.68% | 3.52% | -0.6%
CN1CCC(NCc2ccc(-c3ccc(S(=O)(=O)NCc4ccccc4)cc3)cc2)CC1 | 0.4% | -1.45% | -3.56%
O=C(Nc1ccc(S(=O)(=O)N2CCCC2)cc1)c1cc(-c2cccnc2)nc2ccc(Cl)cc12 | 7.34% | 2.97% | 3.06%
CC(=O)N(C)c1ccc(C(=O)Nc2cccc(-c3cccc(-c4nc5cccc(C)c5[nH]4)c3)c2)cc1 | 3.67% | 3.97% | 0.08%
Cc1cccc(OCC(=O)Nc2cccc(NC(=O)COc3cccc(C)c3)n2)c1 | 0.99% | 1.55% | 1.64%
O=C(Nc1ccc(C(=O)OCC2CCCN3CCCCC23)cc1)c1ccc([N+](=O)[O-])cc1 (stereo not given) | -1.57% | 0.57% | 0.99%
CCOc1ccc(NC(=O)c2cccc(CN3CCCN(Cc4cccc(O)c4)CC3)c2)cc1 | -0.94% | 0.07% | 0.81%
CS(=O)(=O)Cc1ccc(Nc2nccc(-c3c(-c4cccc(NC(=O)C5CCCCC5)c4)nn4ncccc34)n2)cc1 | 3.22% | 5.62% | 1.63%
CCN(CC)CCN(Cc1ccc(-c2ccc(C(F)(F)F)cc2)cc1)C(=O)Cn1cc(Cc2cnn(C)c2)c(=O)nc1/C=C/c1cccc(F)c1F | 3.81% | 4.43% | 2.54%
CCC[C@@H]([C@@H](CC1CCCCC1)C(=O)N[C@H](C(=O)Nc1nccs1)C(C)(C)SCCNC(=O)OCc1ccccn1)N(O)C=O | -3.15% | -0.71% | 8.17%
COc1cccc(Nc2nccc(NCC(O)c3ccc(C(F)(F)F)cc3)n2)c1 (stereo not given) | 7.45% | 8.55% | 2.75%
O=C(NCC(CCN1CCC(c2c[nH]c3ccccc23)CC1)c1ccccc1)Nc1ccc(Cl)c(Cl)c1 (stereo not given) | 5.74% | 2.72% | 2.16%
Cc1noc(C)c1-c1ccc2c(Nc3ccc(C(F)(F)F)cc3)c(C(N)=O)cnc2c1 | 3.49% | 3.21% | -3.02%
C[C@H](Cc1ccc(C[C@@H](C)NCC(O)c2cc(Cl)c(N)c(Cl)c2)cc1)NCC(O)c1cc(Cl)c(N)c(Cl)c1 (stereo not given in full) | 0.36% | 0.31% | 1.14%
Cc1cc(N2CCC(N(C)C)C2)nc(Nc2ccc(Cl)cc2)n1 (stereo not given) | 4.11% | 3.16% | 4.87%
COc1cc(/C=C/C(=O)NC2CCC(N3CCC(c4ccccc4C)CC3)CC2)cc(OC)c1 (stereo not given) | -0.75% | -0.16% | 0.77%
O=C(NCCN1CCCC1)c1cccc(-c2ccc(-c3nc4cc(C(F)(F)F)ccc4[nH]3)cc2)c1 | 1.29% | 0.34% | 0.32%
COc1cc(F)c2ncc(Cl)c([C@@H](O)CN3CCC(NCc4ccc5c(n4)NC(=O)CO5)CC3)c2c1 | 6.57% | 3.3% | 2.71%
COc1cc2nc(NCc3cccc(CNC(=O)c4ccc(-c5ccc(C(C)=O)cc5)cc4)c3)nc(N)c2cc1OC | 0.91% | -0.03% | 0.66%
CCOc1ccc(OCCCON2C(=N)N=C(N)NC2(C)C)cc1 | 1.93% | 0.06% | 0.05%
CC(C)(C)c1ccc(-c2ccccc2CNC(=O)c2cccc(O)c2)cc1 | 6.97% | 6.5% | 7.1%
Cc1[nH]c2ccccc2c1C1CCN(CCCCNC(=O)c2ccc(-c3ccc(C#N)cc3)cc2)CC1 | 11.2% | 9.94% | 10.3%
Fc1ccc2[nH]c(-c3cccc(-c4cccc(CNCc5ccccc5)c4)c3)nc2c1 | 0.07% | -0.96% | -0.93%
COc1ccc(-c2ccc(NC(=O)c3ccc(C#N)cc3)cc2)cc1CN1CCN(C)CC1 | 4.24% | 1.9% | 2.76%
